D2 ag-1 = agonists of human D2 dopamine receptor (beta-arrestin) | AID 624465 | P14416 | 0.084% of 360,000 active | DiscoveRx PathHunter D2 beta-arrestin, luminescence, 90 min; 100% = 57 uM dopamine signal | activation, % (test concentration not listed); in the data active = activation above about 40%; inconclusive = between about 15% and that limit
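Agonist mode: compounds alone added to overnight-plated D2 PathHunter cells for 90 min at 37 C, with 57 uM final dopamine (EC100) defining full response. Beta-arrestin recruitment detected by chemiluminescent reagent, read after 1 h at ambient temperature.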
D2 PAM-1 = positive allosteric modulators of human D2 dopamine receptor; P14416; DiscoveRx D2 beta-arrestin cells, luminescence, 90 min; 100% = 57 uM dopamine signal; potentiation, % (concentration not given with the values); 0.23% of 360,000 active; AID 624464; in the data active = potentiation above about 50%; inconclusive = mostly about 30% to 49%
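PathHunter beta-arrestin assay in DiscoveRx D2 cells. Compounds were added with an EC20 of dopamine (50 nM final) for 90 min at 37 deg C. Luminescence was read 1 h after detection reagent, with 57 uM dopamine as the EC100 control.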
D2 ag-2 = agonists of human D2 dopamine receptor. HEK293 T-REx D2 cells, calcium flux agonist mode. activation, % at 2 µM. 0.53% of 340,000 active;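 active = activation over 3 SD above normal in the single-dose calcium agonist read, cut at about 30% in these data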
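Agonism is scored from calcium flux in a force-coupled, inducible HEK293 cell line expressing D2, read kinetically for 180 s after compound addition against dopamine controls.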
D2 antagonist = antagonists of human D2 dopamine receptor; P14416; HEK293 TREx D2 cells, calcium flux, dopamine EC80; inhibition, % at 10 µM; 2% of 340,000 active; in the data active = inhibition above about 30%; inactive = below that, where a call was filed
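Compounds are added to dye-loaded, induced HEK293 T-REx cells coupled to calcium release via D2; after a 3 min kinetic read an EC80 dopamine stimulus is given and fluorescence is recorded for 3 more min.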
D2 PAM-2 = positively modulates the human D2 dopamine receptor allosterically; HEK293 T-REx D2, calcium flux, EC20 dopamine potentiation; potentiation, % at 10 µM; 0.34% of 340,000 active; AID 485347;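 active = potentiation over 3 SD above the plate norm, cut at about 30% in these data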
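Tetracycline-induced HEK293 T-REx cells force-coupled to calcium signalling expressed D2; compounds were pin-added after a 10 s baseline, read kinetically 180 s, then an EC20 dopamine challenge followed with a further 180 s calcium read.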
D3 ag = D3 receptor agonism confirmed, beta-arrestin readout; shares compounds with D2 ag-2; DiscoveRx D3 beta-arrestin cells, luminescence, 90 min; Potency, µM (doses to about 76.9 µM), usual class: activators; 4% of 2,300 active; also: nearly all actives have a fitted effect of over 70% in size
Target sequence (P35462 whole entry, looked up): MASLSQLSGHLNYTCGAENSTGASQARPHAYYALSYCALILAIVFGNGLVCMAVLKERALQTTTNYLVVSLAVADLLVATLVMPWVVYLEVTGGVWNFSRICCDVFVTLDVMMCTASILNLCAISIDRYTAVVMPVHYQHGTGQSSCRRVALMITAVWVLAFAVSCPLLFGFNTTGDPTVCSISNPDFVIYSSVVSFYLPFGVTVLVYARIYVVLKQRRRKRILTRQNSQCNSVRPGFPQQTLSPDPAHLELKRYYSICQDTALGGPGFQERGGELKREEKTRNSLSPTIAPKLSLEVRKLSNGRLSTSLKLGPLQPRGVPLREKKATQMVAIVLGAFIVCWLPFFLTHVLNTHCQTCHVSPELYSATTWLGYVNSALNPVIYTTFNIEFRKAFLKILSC
D2 ag-3 = activates human D2 dopamine receptor in D3 counterscreen. shares compounds with D2 ag-2. DiscoveRx PathHunter D2 beta-arrestin, luminescence, 90 min; response scale: percent relative to full dopamine signal. Potency, µM (top dose mostly 76.9 µM), most hits filed as activators. 5.9% of 2,300 active. AID 720507; also: nearly all actives have a fitted effect of over 70% in size
Each line names hits and unclear results; the compound was inactive in the other large screens (follow-up assays come after a bar, where shown); ! = not active in a repeat. The list is not random: actives were taken first. Their share in the collection is about 2.4%. Unless noted, calls follow the shape of the dose curve; as a rule, active = well fitted activation curve with a large enough effect; inconclusive = small, poorly fitted or top-dose-only effect; inactive = flat fitted curve, though single readings scatter.

CCOc1ccc(N(CC)S(=O)(=O)N2CCCC(C(=O)Nc3ccc(NC(C)=O)cc3)C2)cc1 (configuration not stated)	none (no result: D2 ag-1, D2 PAM-1, D2 antagonist)
Nc1nnc(SCC(=O)Nc2ccccc2C(F)(F)F)s1	none (no result: D2 ag-1, D2 PAM-1, D2 antagonist)
COc1ccc(S(=O)(=O)NC2CCN(Cc3ccccc3)CC2)cc1NC(C)=O	none
CC1=Nc2cc(C(=O)NCCc3ccc(Cl)cc3)ccc2Sc2ccc(C)cc21	none (no result: D2 ag-1, D2 PAM-1, D2 antagonist)
CCCCN(C)S(=O)(=O)c1cc(-c2nnc3c4ccccc4c(C)nn23)ccc1C	none (no result: D2 ag-1, D2 PAM-1, D2 antagonist)
O[C@@H]1CN(Cc2ccc(-n3cccn3)cc2)CC[C@H]1N1CCN(c2ccccc2F)CC1	D2 ag-2 65, D2 antagonist 39 | D3 ag inactive | D2 ag-3 inconclusive
COc1ccccc1CNC(=O)Cn1c(-c2cccs2)cc2cc(F)ccc21	none (no result: D2 ag-1, D2 PAM-1, D2 ag-2, D2 antagonist)
Cc1cccc(N2CCN(Cc3nc(-c4cccc(Cl)c4)oc3C)CC2)n1	D2 ag-2 34 | D3 ag inactive | D2 ag-3 inactive
CCOC(=O)[C@H]1[C@H]2COc3cc(OC)ccc3[C@@H]2N2C(=O)CN(Cc3ccco3)C(=O)[C@@]12C	none | D3 ag inactive | D2 ag-3 inactive
O=C(Nc1ncccn1)c1ccc([N+](=O)[O-])cc1	none (no result: D2 ag-2, D2 antagonist, D2 PAM-2)
NC(=O)CN1CCN(c2ccccc2F)CC1	none
Cn1c2ccccc2c2cnn(CC(=O)NCCCN3CCN(c4ccccc4F)CC3)c(=O)c21	D2 ag-2 69!, D2 antagonist 63 | D3 ag inactive | D2 ag-3 inactive
CCN1CCc2c(sc(NC(=O)c3ccc(C(=O)c4ccccc4)cc3)c2C(N)=O)C1	D2 ag-2 74 | D3 ag inactive | D2 ag-3 inactive
CCNc1nc(OC)nc(Oc2ccc(=O)[nH]n2)n1	none (no result: D2 ag-1, D2 PAM-1, D2 antagonist)
CCn1c(CC(=O)Nc2ccccc2Cl)nnc1SCC(=O)NC1CCCC1	D2 antagonist 34.2
O=C(CN1CCc2ccccc2C1)Nc1cccc(S(=O)(=O)N2CCCC2)c1	D2 ag-2 53, D2 antagonist 49 | D3 ag inconclusive | D2 ag-3 inconclusive
CC(OC(=O)Cc1ccc(Cl)cc1)C(=O)NC1CCCCC1C (configuration not stated)	none | D3 ag inactive | D2 ag-3 inactive
COc1cccc(Cc2nc3ccccc3nc2SCC(=O)NCCc2ccccc2)c1	none (no result: D2 ag-1, D2 PAM-1, D2 antagonist)
CCOC(=O)C1CCN(CC(=O)Nc2c(C(=O)OC)[nH]c3cccc(Cl)c23)CC1	none | D3 ag inactive | D2 ag-3 inactive
COc1ccccc1NC(=O)CN1CCN(c2ccccn2)CC1	D2 ag-1 inconclusive, D2 antagonist 50.1 | D3 ag inactive | D2 ag-3 inconclusive
O=C(NCCc1ccc(Cl)cc1)C1CCN(c2cnccn2)CC1	none
O=C(NCc1ccc(Cl)cc1)C(=O)NCC(c1ccc2c(c1)OCO2)N1CCOCC1 (configuration not stated)	none (no result: D2 ag-1, D2 PAM-1, D2 antagonist)
CCCCN(CC)CCCNC(=S)Nc1ccc2nc(N3CCN(C)CC3)cc(C)c2c1	D2 ag-2 71.4, D2 antagonist 39.6 | D3 ag inactive | D2 ag-3 inactive
CCOC(=O)c1[nH]c2ccc(Br)cc2c1NC(=O)CCN1CCCC(C)(C)C1	D2 ag-2 60 | D3 ag inactive | D2 ag-3 inactive
Cc1ccc(NC(=O)Cn2nc(C)n3cccc3c2=O)c(C)c1	none (no result: D2 ag-1, D2 PAM-1, D2 antagonist)
NC(=O)c1ccc(SCC(=O)OCC(=O)NC2CCCCCCC2)c([N+](=O)[O-])c1	none | D3 ag inactive | D2 ag-3 inactive
Cc1cccn2c(=O)c(C(=O)NC(C)c3ccccc3)c(O)nc12 (configuration not stated)	none (no result: D2 ag-1, D2 PAM-1, D2 antagonist)
O=C(Nc1ccnn1C1CCN(C/C=C/c2ccccc2)CC1)C1CCCC1	D2 ag-2 58.2 | D3 ag inactive | D2 ag-3 inactive
CCC1CCCCN1C(=O)c1ccc2c(c1)N(Cc1cccc(Cl)c1)C(=O)c1ccccc1S2(=O)=O (configuration not stated)	none (no result: D2 ag-1, D2 PAM-1, D2 antagonist, D2 PAM-2)
CC1(C)S[C@@H]2[C@H](NC(=O)[C@H](N)c3ccccc3)C(=O)N2[C@H]1C(=O)O	none

High-throughput results deposited in PubChem BioAssay by National Center for Advancing Translational Sciences (NCATS).
